Measured values taken from PubChem BioAssay AID651871 (Sanford-Burnham Center for Chemical Genomics, 2012).

Tested on: HL-1
Test: cardiomyocyte survival under oxidative or metabolic stress – cell-based, panel, H9c2 and HL-1, ATP luminescence, set 2, SAR follow-up (AID 651871);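 also: cells exposed to stressor for 2 h before ATP readout; reference of the scale not given here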
Details: H9c2/HL-1 cardiomyocytes, 2-deoxyglucose stress, with 2-deoxyglucose, run 6, at 79 µM (top of the series)

| Structure (SMILES) | activity (protection/inhibition) |
| --- | --- |
| COc1ccc2c(c1OC)C(=O)N1c3ccccc3C(=O)N(Cc3cccc(Cl)c3Cl)C21 (stereo not drawn) | -11.4% |
| COc1ccc2nc(-c3cc(OC)c(OC)c(OC)c3)cc(C(=O)NCC(=O)Nc3ccc(C(C)=O)cc3)c2c1 | 61.1% |
| CCOC(=O)c1cccc(NC(=O)CNC(=O)c2cc(-c3cc(OC)c(OC)c(OC)c3)nc3ccccc23)c1 | 74.8% |
